Results reported in publication PMC5540273 (PLoS ONE, 2017).

Test system: T1, YANK3
T1 construct: gene STK32C
Details: concentration: 1 μM, replicates: in singlicate; n = 1
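Further: KINOMEscan kinase panel screen.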

Compound | %Inh [%]
Nc1ncnc2[nH]c(-c3ccccc3)nc12 [AH5015] | 9
Cc1cc(-c2ccc3c(c2)CC[C@@H](N[C@@H](C)c2ccccc2)C3)cnc1N.Cl [GW412617] | 33
Cc1ccc(-c2cc(-c3c[nH]nc3-c3ccccn3)ccn2)cc1 [GW684088] | 0
O=C(Nc1n[nH]c2cc(-c3cccc(F)c3F)ccc12)C1CC1 [SB-733894] | 0
O=C(Nc1ccc2c(c1)OCO2)NC1CCN(c2ccnc(Nc3ccc(F)cc3)n2)C1 (centres unmarked) [GSK1379724] | 5
O=c1cc(N2CCOCC2)nc2n(Cc3cccc(Cl)c3Cl)ccn12 [GSK2286295] | 0
COc1cccc(NC(=O)NC2CCN(c3ccnc(Nc4ccc(F)cc4)n3)C2)c1 (centres unmarked) [GSK1379721] | 0
CN(C)CCN(C)C(=O)c1cc(-c2ccncc2)c(-c2ccc(Cl)c(O)c2)o1.Cl.Cl [SB-710397] | 35
CC(C)(C)c1ccc(C(=O)Nc2cn3cc(Cl)ccc3n2)cc1 | 3
COc1cc2nccc(Nc3ccc(NC(=O)c4ccc(C)cc4)c(O)c3)c2cc1OC.Cl [GW440132] | 16
O=C1NC(=O)C(N2CCc3ccccc32)=C1c1ccccc1Cl [SB-373598] | 20
COc1cc2ncn(-c3cc(OCC4CCCO4)c(C(N)=O)s3)c2cc1OC (centres unmarked) [GSK204607] | 0
COc1cc(Nc2nccc(N3CCC(NC(=O)Nc4cc(C)ccc4C)C3)n2)cc(OC)c1OC (centres unmarked) [GSK1379762] | 10
Cl.NC(=O)c1cccc(Nc2nccc(Nc3ccc(Oc4cccc(Cl)c4)c(Cl)c3)n2)c1 [GW659008] | 28
COc1ccccc1CNC(=O)c1cc(C(=O)c2ccccc2C)c[nH]1 [GSK364507] | 23
COc1cc2ncnc(Nc3ccc4nc(-c5ccccc5)[nH]c4c3)c2cc1OC.Cl [GW282450] | 9
NC(=O)c1nnc2ccccc2c1N | 0

Compound | %Inh [%]
CN1C(=O)C(Nc2ccc(Cl)c(C(=O)O)c2)=C(c2ccc(Cl)cc2)C1=O [SB-404290] | 0
Cc1cccc(-c2cc(Nc3ccncc3)c3ccccc3n2)n1 [GSK223675] | 0
Cc1ccc(NC(=O)Nc2cc(C(C)(C)C)nn2-c2ccccc2)cc1 [GSK1014915] | 7
Cn1ccc2ncnc(Oc3ccc(Nc4nc5ccccc5[nH]4)cc3)c21 | 2
CCn1c(-c2cccnc2O)nc2cnccc21 [SB-736715] | 0
COc1ccc(C2=C(Nc3cccc(C(=O)O)c3)C(=O)NC2=O)cc1 [SB-390765] | 0
Fc1cc(Cl)ccc1Nc1ccnc2cc(I)ccc12 [GW551191] | 20
CS(=O)(=O)c1ccc(-c2c(-c3ncn[nH]3)sc(N3CCOCC3)c2C#N)cc1 | 16
Cn1ccc2ncnc(Oc3ccc(NC(=O)Nc4ccccc4)cc3)c21 | 0
Cc1cccc(-c2nc(Nc3ccc4[nH]ncc4c3)c3ccccc3n2)n1 [GW857175] | 59
CC1=C(C(=O)Nc2cc3cn[nH]c3cc2F)C(c2ccc(C(F)(F)F)cc2)CC(=O)N1 (centres unmarked) [GSK429286] | 24
Cc1cccc(-c2nc(C)cc(Nc3ccncc3)n2)n1 [GSK257997] | 5
Fc1cccc(COc2nnc(-c3ccc4c(c3)CCO4)o2)c1 | 19
COc1ccc(CNC(=O)NC2CCN(c3ccnc(Nc4cc(OC)c(OC)c(OC)c4)n3)C2)cc1 (centres unmarked) [GSK1379748] | 0
O=C(Nc1n[nH]c2nc(-c3nccs3)c(Br)cc12)C1CCCC1 [SB-742609] | 28
Cc1csc(-c2nc(Nc3ccncc3)c3ccccc3n2)n1 [GW869640] | 43
O=C(Nc1n[nH]c2nc(-c3nccs3)c(Br)cc12)C1CC1 [SB-742251] | 7

Test system: T2, YES
T2 construct: gene YES1
Details: concentration: 1 μM, replicates: in singlicate; n = 1

Compound | %Inh [%]
Nc1ncnc2[nH]c(-c3ccccc3)nc12 [AH5015] | 18
Cc1cc(-c2ccc3c(c2)CC[C@@H](N[C@@H](C)c2ccccc2)C3)cnc1N.Cl [GW412617] | 4
Cc1ccc(-c2cc(-c3c[nH]nc3-c3ccccn3)ccn2)cc1 [GW684088] | 17
O=C(Nc1n[nH]c2cc(-c3cccc(F)c3F)ccc12)C1CC1 [SB-733894] | 0
O=C(Nc1ccc2c(c1)OCO2)NC1CCN(c2ccnc(Nc3ccc(F)cc3)n2)C1 (centres unmarked) [GSK1379724] | 0
O=c1cc(N2CCOCC2)nc2n(Cc3cccc(Cl)c3Cl)ccn12 [GSK2286295] | 14
COc1cccc(NC(=O)NC2CCN(c3ccnc(Nc4ccc(F)cc4)n3)C2)c1 (centres unmarked) [GSK1379721] | 0
CN(C)CCN(C)C(=O)c1cc(-c2ccncc2)c(-c2ccc(Cl)c(O)c2)o1.Cl.Cl [SB-710397] | 0
CC(C)(C)c1ccc(C(=O)Nc2cn3cc(Cl)ccc3n2)cc1 | 0
COc1cc2nccc(Nc3ccc(NC(=O)c4ccc(C)cc4)c(O)c3)c2cc1OC.Cl [GW440132] | 17
O=C1NC(=O)C(N2CCc3ccccc32)=C1c1ccccc1Cl [SB-373598] | 10
COc1cc2ncn(-c3cc(OCC4CCCO4)c(C(N)=O)s3)c2cc1OC (centres unmarked) [GSK204607] | 12
COc1cc(Nc2nccc(N3CCC(NC(=O)Nc4cc(C)ccc4C)C3)n2)cc(OC)c1OC (centres unmarked) [GSK1379762] | 10
Cl.NC(=O)c1cccc(Nc2nccc(Nc3ccc(Oc4cccc(Cl)c4)c(Cl)c3)n2)c1 [GW659008] | 54
COc1ccccc1CNC(=O)c1cc(C(=O)c2ccccc2C)c[nH]1 [GSK364507] | 16
COc1cc2ncnc(Nc3ccc4nc(-c5ccccc5)[nH]c4c3)c2cc1OC.Cl [GW282450] | 5
NC(=O)c1nnc2ccccc2c1N | 0

Compound | %Inh [%]
CN1C(=O)C(Nc2ccc(Cl)c(C(=O)O)c2)=C(c2ccc(Cl)cc2)C1=O [SB-404290] | 6
Cc1cccc(-c2cc(Nc3ccncc3)c3ccccc3n2)n1 [GSK223675] | 0
Cc1ccc(NC(=O)Nc2cc(C(C)(C)C)nn2-c2ccccc2)cc1 [GSK1014915] | 9
Cn1ccc2ncnc(Oc3ccc(Nc4nc5ccccc5[nH]4)cc3)c21 | 0
CCn1c(-c2cccnc2O)nc2cnccc21 [SB-736715] | 0
COc1ccc(C2=C(Nc3cccc(C(=O)O)c3)C(=O)NC2=O)cc1 [SB-390765] | 11
Fc1cc(Cl)ccc1Nc1ccnc2cc(I)ccc12 [GW551191] | 15
CS(=O)(=O)c1ccc(-c2c(-c3ncn[nH]3)sc(N3CCOCC3)c2C#N)cc1 | 13
Cn1ccc2ncnc(Oc3ccc(NC(=O)Nc4ccccc4)cc3)c21 | 0
Cc1cccc(-c2nc(Nc3ccc4[nH]ncc4c3)c3ccccc3n2)n1 [GW857175] | 13
CC1=C(C(=O)Nc2cc3cn[nH]c3cc2F)C(c2ccc(C(F)(F)F)cc2)CC(=O)N1 (centres unmarked) [GSK429286] | 17
Cc1cccc(-c2nc(C)cc(Nc3ccncc3)n2)n1 [GSK257997] | 15
Fc1cccc(COc2nnc(-c3ccc4c(c3)CCO4)o2)c1 | 0
COc1ccc(CNC(=O)NC2CCN(c3ccnc(Nc4cc(OC)c(OC)c(OC)c4)n3)C2)cc1 (centres unmarked) [GSK1379748] | 0
O=C(Nc1n[nH]c2nc(-c3nccs3)c(Br)cc12)C1CCCC1 [SB-742609] | 10
Cc1csc(-c2nc(Nc3ccncc3)c3ccccc3n2)n1 [GW869640] | 0
O=C(Nc1n[nH]c2nc(-c3nccs3)c(Br)cc12)C1CC1 [SB-742251] | 16
